CYP2C19 activ – cytochrome P450 2C19 (human) activation; activation factor at 5 µM; P33261; recombinant CYP2C19, luciferin-H EGE luminescence; active compounds read high; 0 = fully inhibited enzyme, 1 = untreated enzyme; 96,000 tested, under 10 active;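 active = activation factor of at least 2 at 5 µM in the primary screen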
CD11b adhes enh – CD11b/CD18-fibrinogen binding enhancement; K562 CD11b/CD18 adhesion to fibrinogen, ATPlite luminescence; actives 0.07% (n = 93,000); activation, % at 10 µM;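 active = 10 µM primary screen giving 50% or more activity, confirmed by 40% or more on retest at that dose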
Mac1 fbg inh – inhibitors of human CD11b/CD18 binding to fibrinogen | K562 CD11b/CD18 adhesion to fibrinogen, ATPlite luminescence; Mn2+ added to activate the integrin | inhibition, % at 10 µM | actives 0.54% (n = 93,000) | AID 1497;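 active = primary inhibition of 50% or more at 10 µM, then 40% or more on retest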
CYP2C9 act – activators of human CYP2C9 | P11712 | recombinant CYP2C9, luciferin-H conversion, luminescence; active compounds read high; factor 1 = untreated enzyme, 0 = blocked | activation factor at 5 µM | actives 1.4% (n = 96,000);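 active = activation factor of 2 or more for CYP2C9 at a 5 µM dose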
Target sequence (P11712 whole entry, looked up): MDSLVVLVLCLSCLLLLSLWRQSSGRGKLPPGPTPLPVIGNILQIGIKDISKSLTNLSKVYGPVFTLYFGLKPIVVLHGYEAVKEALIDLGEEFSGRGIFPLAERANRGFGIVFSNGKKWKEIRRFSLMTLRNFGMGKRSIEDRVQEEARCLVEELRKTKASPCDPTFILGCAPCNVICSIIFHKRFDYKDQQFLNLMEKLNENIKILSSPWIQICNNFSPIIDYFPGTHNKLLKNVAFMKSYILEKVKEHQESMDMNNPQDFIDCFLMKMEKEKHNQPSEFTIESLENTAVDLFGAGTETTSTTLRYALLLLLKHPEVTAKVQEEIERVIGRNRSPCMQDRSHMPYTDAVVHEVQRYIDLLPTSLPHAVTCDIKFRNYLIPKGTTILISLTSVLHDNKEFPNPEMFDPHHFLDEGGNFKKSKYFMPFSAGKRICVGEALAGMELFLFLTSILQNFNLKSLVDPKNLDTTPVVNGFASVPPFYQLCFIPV
CYP2C9 inhib – human CYP2C9 inhibition; CYP2C9 Supersomes, luciferin-H conversion, luminescence; inhibition, % at 5 µM; AID 777; P11712; actives 20% (n = 96,000);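 active = blocking of liver enzyme CYP2C9 beyond about 50% at 5 µM, limit read from the data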
CYP2C19 inh – human CYP2C19 inhibition; P33261; CYP2C19 Supersomes, luciferin-H EGE luminescence, 30 min; inhibition, % at 5 µM; actives 21% (n = 96,000);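 active = CYP2C19 inhibition above a set limit at 5 µM in the primary screen, cut at about 50% in these data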
Hits are given with their value; . = inactive; / = no result shown. An excerpt weighted towards active compounds, which were near 28% of everything screened.

SMILES	CYP2C19 activ	CD11b adhes enh	Mac1 fbg inh	CYP2C9 act	CYP2C9 inhib	CYP2C19 inh
c1ccc(Cn2c(CN3CCCC3)nc3ccccc32)cc1	.	/	/	.	.	57.9
O=S(=O)(Nc1ccc2oc(-c3ccccc3)nc2c1)c1ccccc1	.	.	.	.	94	93
O=C(CSc1nccn1-c1ncc(C(F)(F)F)cc1Cl)c1ccc(Br)cc1	.	.	.	.	61.6	92.9
Cc1nc(NC(=O)c2ccccc2)sc1-c1csc(N)n1	.	.	.	.	54	.
Cc1ccccc1NC(=O)C(C)c1cccc(C(=O)c2ccccc2)c1 (centres undefined)	.	/	/	.	78	91
CCOc1ccc(C2=Nn3c(nnc3-c3ccccn3)SC2)cc1	.	.	.	.	.	.
O=c1c2ccccc2nc(-c2ccco2)n1Cc1ccccc1	.	.	.	.	.	.
Cc1cc(NC(=O)c2cccc(S(=O)(=O)N3CCCCCC3)c2)n(-c2ccccn2)n1	.	.	.	.	.	.
CCOC(=O)c1ccc(NC(=O)CSc2nnc(-c3cccs3)n2CC)cc1	.	.	.	.	.	.
O=C(c1cccc(S(=O)(=O)N2CCCC2)c1)N1CCN(c2ccccc2)CC1	.	.	.	.	.	67
CSc1n[nH]c(NCc2ccccc2)n1	.	.	.	.	.	.
CCOc1ccccc1CN(Cc1ccco1)S(=O)(=O)c1ccc(-n2cnnn2)c(OC)c1	.	.	.	.	68.1	93.8
O=C(CCN1C(=O)c2ccccc2C1=O)NCc1ccncc1	.	.	.	.	.	.
CCOc1ccc(C(=O)N2CCC(C(=O)c3ccc4c(c3)OCCO4)CC2)cc1	.	.	.	.	55	85
O=C(c1cccn2c(=O)c3cc(Br)ccc3nc12)N1CCN(c2ccccn2)CC1	.	.	.	.	59	.
Cn1c(CN2CCCCC2)nc2cc(NC(=O)c3cccs3)ccc21	.	.	.	.	87	99
COc1cc(S(=O)(=O)Nc2cccc(C)c2)ccc1NC(=O)c1ccncc1	/	.	.	/	/	/
O=C1c2ccccc2C(=O)c2c(NCc3cccnc3)cccc21	.	/	/	.	79.4	98.6
CNS(=O)(=O)c1cc(OC)ccc1OC	.	.	.	.	.	.
O=C(N1CCCCCC1)N1CCN(S(=O)(=O)c2ccccc2)CC1	.	.	.	.	.	.
CCOc1ccc(C(=O)N2CCN(c3ccccc3)CC2)cc1OCC	.	/	/	.	.	.
Cn1c(/C=N/NC(=O)c2ccccc2Br)nc2ccccc21	.	/	/	.	61.7	69.2
Cn1ncc2c(=O)n(CC(=O)NC34CC5CC(CC(C5)C3)C4)cnc21	.	.	.	.	.	.
Nc1nc(CN2CCN(c3ccccn3)CC2)nc(Nc2ccc(Cl)cc2)n1	.	.	.	.	68	.
O=C(COC(=O)c1cc(S(=O)(=O)NCc2ccccc2)ccc1O)NCc1ccccc1	.	.	.	.	.	.
SMILES	CYP2C19 activ	CD11b adhes enh	Mac1 fbg inh	CYP2C9 act	CYP2C9 inhib	CYP2C19 inh
COc1ccccc1N1CCN(C(=O)c2cc(-c3ccc(C)cc3)on2)CC1	.	.	.	.	.	.
COc1ccc2c(C)c(C(=O)NCC(C)O)oc2c1OC (centres undefined)	.	/	/	.	.	.
Cc1cccc(NCCNc2cccc(C)c2)c1	.	/	/	.	.	.
CCn1nnnc1SCC(=O)Nc1cccc(NC(C)=O)c1	.	.	.	.	.	.
O=c1nc2n(c3c4c(sc13)CCC4)CCC2	.	.	.	.	.	.
Cc1cc(C)cc(OCC(=O)N2CCCCCC2)c1	.	.	.	.	.	54
CC12CCC(C(=O)N(c3ccccn3)c3ccccn3)(OC1=O)C2(C)C (centres undefined)	.	.	.	.	.	.
CN(NS(=O)(=O)c1ccccc1)c1nc2ccccc2nc1C(F)(F)F	.	.	.	.	90	99
CCCN(CCC)S(=O)(=O)c1ccc(C(=O)N2CCCc3ccccc32)cc1	.	.	.	.	86	.
O=C1N(c2ccc(Cl)cc2)C(c2ccccc2)N2CCCN12 (centres undefined)	/	.	.	/	/	/
Cc1cc(N2CCN(S(=O)(=O)c3ccccc3)CC2)c2ccccc2n1	.	.	.	.	.	65
COc1ccc(/C=C/C(=O)c2ccncc2)c2ccccc12	/	.	.	/	/	/
CCOC(=O)c1c(C)[nH]c(NC(=O)N2CCOCC2)c1C	.	.	.	.	.	.
COc1ccccc1Cn1c(CCCO)nc2ccccc21	.	.	.	.	65	84
CCc1nnc(NC(=O)Cn2nc(-c3ccccc3OC)ccc2=O)s1	.	.	.	.	62.9	.
COc1ccc(Cl)cc1NC(=O)COc1cccc(-n2cnnn2)c1	.	.	.	3.3	.	.
CCn1cnc2sc(C(=O)N3CCN(Cc4ccc5c(c4)OCO5)CC3)c(C)c2c1=O	.	.	.	.	75.3	85.2
Cc1ccc(CNC(=O)C(NS(=O)(=O)c2cccs2)C(C)C)cc1 (centres undefined)	.	.	.	.	52	85
CCc1ccc(-c2ccc(C(=O)C(F)(F)F)[nH]2)cc1	.	/	/	.	.	.
COc1ccc(NC(=O)CN(c2ccc(C)cc2)S(C)(=O)=O)c(OC)c1	.	.	.	.	98	78
COc1ccc(CN2C(=O)c3cccnc3C2Nc2ccc(C)cc2)cc1 (centres undefined)	.	.	.	.	63	63
Cc1ccc(C(=O)CN(C(=O)c2ccc(Cl)c(Cl)c2)N2C(=O)C3C4C=CC(C4)C3C2=O)cc1 (centres undefined)	.	.	.	.	92.9	78.7
Cc1cc(=O)[nH]c(SCC(=O)Nc2ccccc2C#N)c1C#N	.	.	.	.	71	64
Cc1ccccc1NCc1ccccc1O	.	.	.	.	.	59
COc1cccc(C(c2sc3nc(C)nn3c2O)N2CCc3ccccc3C2)c1 (centres undefined)	.	.	.	.	53	78
